The supplement of paper PMC12632987

T1: FBXL12, Q9NXK8
T1 chain: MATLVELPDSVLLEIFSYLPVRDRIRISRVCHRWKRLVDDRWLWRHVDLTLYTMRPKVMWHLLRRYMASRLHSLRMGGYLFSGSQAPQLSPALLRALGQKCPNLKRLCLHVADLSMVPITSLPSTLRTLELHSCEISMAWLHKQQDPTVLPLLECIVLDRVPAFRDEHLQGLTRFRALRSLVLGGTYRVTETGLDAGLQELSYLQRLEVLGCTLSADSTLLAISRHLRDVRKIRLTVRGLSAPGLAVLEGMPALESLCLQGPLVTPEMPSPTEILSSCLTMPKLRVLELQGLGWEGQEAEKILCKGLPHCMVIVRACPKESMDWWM


Biological target: T1, FBXL12, Q9NXK8
Test: median log2 fold change of GCK-ALFA target abundance (FLAG IP / Myc IP barcode read proportion) (log2 ratio); each designed protein is fused to an ALFA-tag nanobody in HEK293 cells to bring the named protein to FLAG-tagged glucokinase (GCK); Myc marks an untargeted standard; higher = target protein stabilised (more abundant)
Details: target protein: 3xFLAG-MCP-GCK-ALFA reporter; HEK293 landing pad (RPLP)
Description: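 LABEL-seq trans screen in HEK293 landing-pad cells. Each de novo designed 100-aa effector handle, binding the indicated effector (E3 ligase, DUB or autophagy protein), is fused to a constant NbALFA target handle and induced with 2 ug/mL doxycycline. A FLAG-MCP-GCK-ALFA target and a Myc-MCP standard reporter were transfected, and after 48 h circRNA barcodes were recovered by anti-FLAG and anti-Myc IP and sequenced. The value is the median across barcodes (at least 3 per design) of log2(FLAG/Myc read-proportion ratio), with the two transfection replicates pooled. Negative values mean degradation and positive values mean stabilisation of the target.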

| Binder | median log2 fold change |
| --- | --- |
| FBXL12_hotspot_147_13 (protein) REVTVVVQLGAQAESTARYAAELVVGLGEAGVGRIRVVVRSARLEDALLAARELARAVARLPESVEVEVTFEGLSPEDVARARAVYEATLAAERAAQAAA | -0.0622 |
| FBXL12_hotspot_16_23 (protein) KIMVVRVRGRTPEELRPTLDRAVEIAIGLMKAGVDAIIFVAVVERAEDLPAVEALVAERRAALEAAAKEHGSKLEVVVGVAADEEAVEARVKALEEELEA | 0.127 |
| FBXL12_hotspot_147_15 (protein) MEVTIRVVLGPGSESTVETAIALAAGLHEAGVEKIRIEVEAEDPEEALRAAERLAVEVGRKADVDEILAYDSRTGELLKRLDREEIKEIREEAERREREA | 0.23 |
| FBXL12_hotspot_9_121 (protein) RIVVIRQFIESEEEVGPTVRRAVAYARAAADAGWRVIIVISAASPEVAEAARRVLEEELGEEVAELRARGARIVVTSSREEAERKKAELLEAALAEEDAA | -0.228 |
| FBXL12_hotspot_16_18 (protein) REIIVVVGLLEAERVESTLTTARDIVAGLREAGVDRVDVVIYTETPEAAAKLAELRPTIVAAIEAEVAAAGGRLSVHDTREAAEATREAILAEIDEREAA | 0.0965 |
| FBXL12_hotspot_16_21 (protein) KIMIIKVVAPTEEAARSGIETATKIAKGLMEAGVDAIILLAVAEEEALLPFLEELVEKHKEELEEAAKKYGAKLKVIVGTRADLAALEAEAEAIAAELEA | -0.165 |
| FBXL12_hotspot_16_17 (protein) RDIVVVVGLLTAERVRSTLERAAEIVEGLRAAGVDRINVVIYAETEEAWAELERLEPTIVARIRAAVAAAGGELHIHRTREEAEKTREEILAEIDEEEEA | 0.0399 |
| FBXL12_hotspot_9_113 (protein) RILVLSAFAETKEEAEEKLARIREWARAAAAAGWDVIIVVAASTEEVAEYARRLLEELEAELRAAYPDVRVRVDVRLTREEAEETKARLLAEALEEEDRR | -0.106 |
| FBXL12_hotspot_162_16 (protein) MKRLLILSFVIKATESPEEAKKRLKQFEEYALEMIEEALKNPEFKVVVVLASDGSPEDLEWVKEAAKRIKEKFPEVEVEVFETGEAAEKRIEELEEEAER | -0.0487 |
| FBXL12_hotspot_9_123 (protein) MIVVIRENVKREEDIEPALRRAVAYAEAAAEAGWRVILVFSASSEELKEKAKEILETKLGERVARLKARGARIVVTATEEEAERKKRELLEEALREEDEA | -0.0307 |
| FBXL12_hotspot_9_125 (protein) RHVIISVTARTEEELREKIDRALDYAEAAAAAGWKVHLIVSGLSPELLAAAKELLATEHAERVAALKAAGAEIHLKETVEEGEALKAEILAEIEEEAERE | 0.23 |
| FBXL12_hotspot_9_124 (protein) MHVIISQYAETEEEARRQIERALEYAKAAAEAGWKVTVIFSASTEELKEFIEELLETEYAEEVAELKAKGVEIHVVETEEEAERLKEEILEEIEEEAEEE | -0.161 |
| FBXL12_hotspot_9_122 (protein) RIVVISEFVESPEEVEPVVRRAVEYAEAAAAAGWRVIIVIAAASPEVAEHARRVLEERFGERVARLRAAGARIEVRASREEAERAKRELLEEALAEEDAA | 0.0626 |
| FBXL12_hotspot_9_118 (protein) RVLVISEYVRSEAEVEPAIARALAYARAAADAGWRVIVVISAASPAIAAHARRLLATRYGEEVAELRARGARIVVRDSRAAAEAEKARLLAEALAAEDAA | -0.563 |
| FBXL12_hotspot_9_112 (protein) MTVILGVYAETEEELRRKLERALEYAEAALEAGWEVHIVVGAATPELAEAARRLLEEELGERVAELRARGAVIRVEETFEAARARREEIREEIERRAEEE | -0.276 |
| FBXL12_hotspot_9_117 (protein) KTVIIGVVAATPEAARSTLAVAREIARGLAEAGIKVHVIMAASSEETREEVLAIFREAGAEIQAELADKGVKVRVAETMEEYERLKAEVLEEIDREEEEE | 0.0889 |

| Binder | median log2 fold change |
| --- | --- |
| FBXL12_hotspot_9_115 (protein) RTILVVASANTVERVRSTLETALKISIGLAEAGHKVILLIAAATEEVLEKAKELLETELKPLVEKLKELGVEVKEPVLYEEAEPLKEEILEEIDEEEEEE | 0.00902 |
| FBXL12_hotspot_134_9 (protein) RTVVVIVSANGVSDAQARAAVDRAETIIAGLRAAGHRVLFVLVLSLADAAVGDALVARARAAAAAHGAEVVAAENVPAADFEAVLAAARARALARLDELE | 0.11 |
| FBXL12_hotspot_186_25 (protein) QRIEVRVSFSEDLEQARAGLELAIGLLEALLARGLIESAASLARSTVRAARELAARTDDEEVKRLLAEGLERIAEILRKHPELAEELEEVERAAREIRER | 0.0938 |
| FBXL12_hotspot_16_19 (protein) KDIILSVGVEEAERVEPSLELALEIVKGLKEAGVDRINVVIYAETEEAYKKIEELKDTILKEIEEAVKEAGGKLSVHKTKEAAEKEIERILEEIDKREEE | -0.0797 |
| FBXL12_hotspot_141_11 (protein) KGLLIVIMTSSIPEEKREEIKKHAEEAAKKAGIELIFEVAENEEEAEKIKEELLKEAEEKGYDVIGVLTVTDPNMDVERVKAYVEALVEWIKAKLEQLKA | 0.126 |
| FBXL12_hotspot_16_24 (protein) PVRILVIRQASTQRTPEGVAYQREAAVAAARAGMDAVILVGLAEREEDVPEMEALVADFEAAVRAANPDIIVEGAVARTEEEAEALKAALLARVEARLAA | 0.171 |
| FBXL12_hotspot_9_119 (protein) KVLVIYERIENPEDVEPAIERAIEYARAAAEAGWKVIVVFSAANPEIAEHTRRLLETRFGEEVAELEARGARIVVRDNEEEAEETKERLLREALEEEDRE | 0.0418 |
| FBXL12_hotspot_141_10 (protein) RGLVIVIATAAVPEEVRAAVRAAAREAAAAAGVALRFEEAEDEEAAEELRERLLAEAEEEGYDAVGVLVLTSPEMSAERAIAYVRALVAFVAARVARLEA | -0.0786 |
| FBXL12_hotspot_9_114 (protein) RVLVLSFFAETREEAERELARMEEWARAALAAGWDVLIVVAAATEEVAAHARELLARMEAALRAAYPDRRVRVAVALTREAAAAAKAALLAELLAEADAA | -0.157 |
| FBXL12_hotspot_16_20 (protein) KIMIIRVVAGTEEEARSSVETAKKIAIGLMEAGVDAIILEAIAEKEELLPFLKELVEEKEKELREAAKKYGAKLRILVGTLDDLEELRAQAEAIAAELEA | -0.134 |
| FBXL12_hotspot_147_14 (protein) MKVTIRVVLEEGSETTVEMAIELAKGLHEAGVEEIRVEVEARDPEVALAAAERLAVEIGRGADVAEIRAFDRETGELLRRLDREEIRRIRAAAEEAEAAA | 0.119 |
| FBXL12_hotspot_147_12 (protein) REMTVVVQLGSSAESTAAYAAEVVLGLAQAGVDRIRVVVRTRDHEQALLAARELARADARAPASVTIELTFEGLTPEQVAEALAVYAETLAAERARLAAA | -0.623 |
| FBXL12_hotspot_127_8 (protein) SDIEVRVSVPTYQSYRYAVAILLEMLKIDVKNGGKNVEKLLEQLKALMEDAAKHLPKEDVLELLDEAIKSLKELKKESPEHKELFDKAIKYLEKLRKEVE | -0.133 |
| FBXL12_hotspot_9_120 (protein) RIVVIHEFLESLEDVGPRLTRAVDIAETAADAGWKVILVFSAASPEVAAAARRYLAEELGERVAALEARGAVIRVAESREEAERIKRELLEEALREEDEA | -0.0369 |
| FBXL12_hotspot_16_22 (protein) KIMIIKVVAATPEAARGTIETATKIAKGLMEAGVDAVILQAVAEKEEILPFLKELVEEKEKELKEVAKKYGSKLEVFVGTAADLEELEKEVKEKEKELEA | 0.0857 |
| FBXL12_hotspot_9_116 (protein) KTVVVLARALRVETVESTLRTALEIAIGLAKAGVKVHLVIGAADEEVLAKARELLATRLAPLVEEARALGVEVHEPALYEEAEALVEEILEEIDEEEEEE | 0.0101 |
